{"source": "paper PMC12136788", "binders": {"B1": {"name": "chr16:5044585:5044836:-|CDS|ENSG00000153446|control|control|control (ssRNA)", "RNA": "GGGAGUUCUACAGUCCGACGAUCGAGUAGCUGGGACUACAGGAGCGUGCCACCAUACCUGGCUAAUUUUUAUAUUUUUUUAGUAGAGACAGGGUUUCAUCAUGUUGCUCAUGCUGGUCUCGAACUCCUGAUCUCAAGAGAUCCCAACAGAGGAUUGAGCAUCA"}, "B2": {"name": "chr5:144162273:144162391:-|CDS|ENSG00000145817|unk|total|mutant (ssRNA)", "RNA": "GGGAGUUCUACAGUCCGACGAUCCCCACCGGCUGGCAAAAUCCAGUUUGGCUAUGUAUACGGGAUCAGUGCAAUUGGAUGUCCCGGAAUGUUUUGUUUAUUAAACUUAAUGAGUAUGACAGGUGUUUCAUUUGGUUGUGUGGCCAACAGAGGAUUGAGCAUCA"}, "B3": {"name": "chr2:11642538:11642650:+|3pUTR|ENSG00000196208|unk|total|mutant (ssRNA)", "RNA": "GGGAGUUCUACAGUCCGACGAUCCGAAGAGUUGAUGUCAAUCUUUUUUUCCUAAGAAAAAAAGUCCGCGAGUAUUAAAUAUUCCGAUCAAUGUUUAUAAAAUGAUUACUUUGUAUAUCUCAUUAUUCCUAUUUUGGAAUAAAACAACAGAGGAUUGAGCAUCA"}, "B4": {"name": "chr4:185586528:185586629:-|3pUTR|ENSG00000154556|msi1|FALSE|unique (ssRNA)", "RNA": "GGGAGUUCUACAGUCCGACGAUCAUCCAUAUGAUAUGUUGUACAUUUUAUGGAAAUGUAAUAGAAUCUCACACAUUAUUUUAUAGAAAUAGAGUACAGAAGCAUCACAAGUAUUAAAGUUGGUUUUAGCAAGGAUUAGGAUUACAACAGAGGAUUGAGCAUCA"}, "B5": {"name": "chr5:72990507:72990614:+|CDS|ENSG00000157107|unk|FALSE|unique (ssRNA)", "RNA": "GGGAGUUCUACAGUCCGACGAUCGUAUGGGAUGUAUUCAAAACAUCUACAGAGAAAUUAGCAAAUUGUCACUUGGAUCUUGUUAGAAAAUUACAAGAAUUAAUAAAGGAAGUUCAGAAGUAUGGAGAAGAACAAGUAAAGUCUCAACAGAGGAUUGAGCAUCA"}, "B6": {"name": "chr3:11557766:11557867:-|3pUTR|ENSG00000144560|msi1|total|mutant (ssRNA)", "RNA": "GGGAGUUCUACAGUCCGACGAUCCUGGACUGCAGACUCUACCAAUCACGGGCAUUUUAUCUUCUCUGAACACUGCAGUUUGUCCGACCCGAGCUGAGGUUGGAGGAUUCCACCGUGCUUUAAACGUGAUGCAUGUUUUAAUGGCAACAGAGGAUUGAGCAUCA"}, "B7": {"name": "ENSG00000136451:be:win_3151|3pUTR|ENSG00000136451|bound_else_gene|NA|bound_elsewhere_windowed (ssRNA)", "RNA": "GGGAGUUCUACAGUCCGACGAUCUGAGACAGACUUCCUACAUCAGGGACAGGUAUCUGUGUGUCAUUAUACAAAACAGUUCUAGGGGGUUGAACUACAUAGUAAAAAAAUAAAAUAAAUAGUACUUAGUGUAAAAUAAUUUUACAACAGAGGAUUGAGCAUCA"}, "B8": {"name": "ENSG00000136451:be:win_3101|3pUTR|ENSG00000136451|bound_else_gene|NA|bound_elsewhere_windowed (ssRNA)", "RNA": "GGGAGUUCUACAGUCCGACGAUCUUCCAUUUAUACCCUACUGUGUCAGUUCAAGCAUCAAAAUACCUUGCAUCUGAGACAGACUUCCUACAUCAGGGACAGGUAUCUGUGUGUCAUUAUACAAAACAGUUCUAGGGGGUUGAACAACAGAGGAUUGAGCAUCA"}, "B9": {"name": "chr15:60490033:60490134:-|3pUTR|ENSG00000069667|unk|FALSE|unique (ssRNA)", "RNA": "GGGAGUUCUACAGUCCGACGAUCUGCUGGAUUUGGGACAUGCUUUUCUCUUUAAAUACAUAAUAUCAUUAUAUAAAUUAUUCUAGAGUGUAUUUAAUUAGGAUAAAAUUACUUCCUUAGUAUGGAUAUUUGACAUCUAUAGGGCAACAGAGGAUUGAGCAUCA"}, "B10": {"name": "ENSG00000136451:be:win_3201|3pUTR|ENSG00000136451|bound_else_gene|NA|bound_elsewhere_windowed (ssRNA)", "RNA": "GGGAGUUCUACAGUCCGACGAUCAACAGUUCUAGGGGGUUGAACUACAUAGUAAAAAAAUAAAAUAAAUAGUACUUAGUGUAAAAUAAUUUUAUAAAUGAUCUUUUGUACUUUAGGACAUUAAAUUGUACAACUUUUGUAUAUCAACAGAGGAUUGAGCAUCA"}, "B11": {"name": "chr17:57972098:57972209:-|3pUTR|ENSG00000136451|unk|FALSE|bound_elsewhere (ssRNA)", "RNA": "GGGAGUUCUACAGUCCGACGAUCCUAGAAUGUGGUUGUCAGAACCCUGAAAGUAUUAGUUCUAAAAAAAAAAAGAUAUAUACUAGAAGUAAUUGUUUUAUCAAUUCAUUGUAUAAUAAACAGGAGUGAGACUUCAUUGUAUGACAACAGAGGAUUGAGCAUCA"}, "B12": {"name": "ENSG00000136451:be:win_3251|3pUTR|ENSG00000136451|bound_else_gene|NA|bound_elsewhere_windowed (ssRNA)", "RNA": "GGGAGUUCUACAGUCCGACGAUCCUUAGUGUAAAAUAAUUUUAUAAAUGAUCUUUUGUACUUUAGGACAUUAAAUUGUACAACUUUUGUAUAUAUAAAAGCUUAGGAACUUUCUGUUUAGCAGGAAGGCAACACAUUCCUACACAACAGAGGAUUGAGCAUCA"}, "B13": {"name": "chr3:129431351:129431457:-|3pUTR|ENSG00000129071|unk|total|mutant (ssRNA)", "RNA": "GGGAGUUCUACAGUCCGACGAUCACUUCAAAAAAGCUUAAUUAAGUACAACCAACCACCUUUCCAGCCACCGAGAUUUUAAUCCGCCCAACCCGAAGCCCCGUGUGUGUGCUUUCUUAAUGUGUGUGCCAAUGGUGGAUCUUUCAACAGAGGAUUGAGCAUCA"}, "B14": {"name": "chr11:61873518:61873813:-|three_prime_utr|ENSG00000221968|control|control|control (ssRNA)", "RNA": "GGGAGUUCUACAGUCCGACGAUCCCCUCACAUGUGUAUUCAGCAGCCCUAUGGCCUUGGCUCUGGGCCUGAUGGGACAGGGGUAGAGGGAAGGUGAGCAUAGCACAUUUUCCUAGAGCGAGAAUUGGGGGAAAGCUGUUAUUUCAACAGAGGAUUGAGCAUCA"}}, "note": "Whole data set: some 5,800 sequences, median “enrichment r” near 0.68, cut for the highest 2% near 11. Shown is part of a subset that was picked to be rich in the highest values.", "data": [{"molecular_target": "T1, UNK ZnF1-6 (called full-length) (human, UniProt Q9C0B0 30-357)", "T1 sequence": "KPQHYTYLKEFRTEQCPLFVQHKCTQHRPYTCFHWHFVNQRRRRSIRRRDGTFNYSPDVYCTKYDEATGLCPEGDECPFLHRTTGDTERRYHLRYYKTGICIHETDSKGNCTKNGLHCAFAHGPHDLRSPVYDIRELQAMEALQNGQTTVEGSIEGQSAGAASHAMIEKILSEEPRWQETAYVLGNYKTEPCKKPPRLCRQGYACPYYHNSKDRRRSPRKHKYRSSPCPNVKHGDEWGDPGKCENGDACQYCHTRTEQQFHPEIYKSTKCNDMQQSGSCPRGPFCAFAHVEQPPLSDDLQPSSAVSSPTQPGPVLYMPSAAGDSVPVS", "assay": "nsRBNS (natural sequence RNA bind-n-seq); RBNS binding buffer (assumed for nsRBNS): 25 mM Tris pH 7.5, 150 mM KCl, 3 mM MgCl2, 0.01% Triton X-100, 500 ug/ml BSA, 20 U/ml SUPERase-In, 4 C; UNK is unkempt and MSI1 is Musashi-1; names of the RNAs are library labels; protein concentration not given here; high values mean tight binding", "units": {"binding signal": "enrichment R"}, "values": [{"binder": "B1", "binding signal": 2.13}, {"binder": "B2", "binding signal": 0.596}, {"binder": "B3", "binding signal": 0.544}, {"binder": "B4", "binding signal": 11.6}, {"binder": "B5", "binding signal": 3.86}, {"binder": "B6", "binding signal": 0.682}, {"binder": "B7", "binding signal": 44}, {"binder": "B8", "binding signal": 0.463}, {"binder": "B9", "binding signal": 4.69}, {"binder": "B10", "binding signal": 96.7}, {"binder": "B11", "binding signal": 4.83}, {"binder": "B12", "binding signal": 6.05}, {"binder": "B13", "binding signal": 0.636}, {"binder": "B14", "binding signal": 1.12}]}]}
